This is an account of results in PubChem BioAssay (Tox21).

Test [1] can be described thus: cAMP Responsive Elements (CRE) small molecule antagonists, cell-based qHTS assay: qHTS cell viability counter screen (AID 2060913). Also: nearly all actives have a fitted effect of over 40% in size. The following applies: CRE-bla HEK293T viability, CellTiter-Glo luminescence, 5 h; series mostly up to 92.4 µM. The method in brief: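 Viability of NKH477-stimulated (0.25 uM final) CRE-bla HEK293T cells is measured by CellTiter-Glo luminescence following 3 hrs compound exposure at 37 C.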
A general note: In qHTS, concentration-response curves come from the screen itself.

Test [2] in a line: cAMP Responsive Elements (CRE) small molecule agonists, cell-based qHTS assay: qHTS cell viability counter screen (AID 2060914). Also: nearly all actives have a fitted effect of over 50% in size. The following applies: CRE-bla HEK293T viability, CellTiter-Glo luminescence, 5 h; series mostly up to 92.4 µM. The method in brief:
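In the same wells as the reporter read, viability of CRE-bla HEK 293T cells was quantified by CellTiter-Glo luminescence after a 3 h compound exposure.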

Records with an inconclusive call do not appear. Unmarked numbers belong to inactive results. The source made the active and inactive calls. Calls follow the shape of the dose curve; as a rule, active = well fitted cell-killing curve with a large enough effect in the repeat runs; inconclusive = weak or mixed curves, or effect the other way; inactive = flat fitted curve, though single readings scatter.
% is scaled to controls: 0 for no effect and ±100 for the full control effect.

As for `CC(C)(O)c1ccc(C(C)(C)O)cc1`, the Potency result in test [1] and in test [2] was “inactive” each time.
With `CCC[C@@H]1C[C@@H](C(=O)N[C@@H]([C@H]2O[C@H](SC)[C@H](O)[C@@H](O)[C@H]2O)[C@@H](C)O)N(C)C1`, the Potency result in test [1] and in test [2] was “inactive” in each case.
For the molecule `O=C(NCCCN1CCOCC1)c1ccc(Cl)cc1`, the Potency entry in test [1] and in test [2] was “inactive” in each case.
Turning to `O=[N+]([O-])c1c(Cl)cc(Cl)cc1Cl`, the Potency result in test [1] and in test [2] was “inactive” each time.
For `CCCCCCCC(=O)OCC(COC(=O)CCCCCCC)OC(=O)CCCCCCC`, the Potency result in test [1] and in test [2] was “inactive” each time.
For the molecule `Cc1c(C(C)C)c(=O)n(-c2ccccc2)n1C`, the Potency entry in test [1] and in test [2] was “inactive” in each case.
Consider `CC1(C)O[C@@H]2[C@@H](CO[C@@]3(COS(N)(=O)=O)OC(C)(C)O[C@@H]23)O1`, for which the Potency entry in test [1] and in test [2] was “inactive” each time.
`CN(C)CCCN(C)C`: in test [1], the viability change, negative = cytotoxic was 8.18% [at 8.39 µM]. In addition, the activity change, negative = cytotoxicity in test [2] was -2.69% [at 8.39 µM].
With `CCC(C)[O-].CCC(C)[O-].CCOC(=O)/C=C(/C)[O-].[Al+3]`, the Potency result in test [1] and in test [2] was “inactive” each time.
`CN1CCC(N(Cc2cccs2)c2ccccc2)CC1`: the Potency result in test [1] and in test [2] was “inactive” throughout.
`O=C(O)CCC(=O)OC[C@@H](NC(=O)C(Cl)Cl)[C@H](O)c1ccc([N+](=O)[O-])cc1`: the Potency entry in test [1] and in test [2] was “inactive” each time.
Take `O=S(=O)(O)c1cccc2ccccc12`: the Potency entry in test [1] and in test [2] was “inactive” throughout.
For the molecule `O=CNc1ccccc1`, the Potency result in test [1] and in test [2] was “inactive” each time.
Turning to `Cc1cc(=O)n(-c2ccccc2)n1C`, the Potency result in test [1] and in test [2] was “inactive” each time.
As for `NC(=O)c1ccccc1C(N)=O`, the Potency entry in test [1] and in test [2] was “inactive” each time.
In the case of `CN(C)C(=N)N=C(N)N`, the Potency result in test [1] and in test [2] was “inactive” throughout.
For `O=C(O)CCN(C1(C(=O)NO)CCCC1)S(=O)(=O)c1ccc(Oc2ccc(F)cc2)cc1`, the Potency result in test [1] and in test [2] was “inactive” each time.
Consider `N#Cc1ccccc1`, for which the Potency entry in test [1] and in test [2] was “inactive” each time.
`Cc1onc(-c2ccccc2Cl)c1C(=O)N[C@@H]1C(=O)N2[C@@H]1SC(C)(C)[C@@H]2C(=O)O`: the Potency result in test [1] and in test [2] was “inactive” in each case.
In the case of `Nc1ccc(S(=O)(=O)NCc2ccccc2)cc1`, the Potency entry in test [1] and in test [2] was “inactive” throughout.
With `CCCCC(CC)CCC(CC(C)C)OS(=O)(=O)O` (configuration not stated), the Potency entry in test [1] and in test [2] was “inactive” each time.
In the case of `COC(=O)[C@H](Cc1ccccc1)NC(=O)[C@@H](N)CC(=O)O`, the Potency entry in test [1] and in test [2] was “inactive” in each case.
`COc1cc(OC)c2ccc(=O)oc2c1`: the Potency result in test [1] and in test [2] was “inactive” in each case.
In the case of `CCCC=O`, the Potency entry in test [1] and in test [2] was “inactive” in each case.
Consider `CC(C)NCC(O)COc1ccc(CC(N)=O)cc1` (configuration not stated), for which the Potency result in test [1] and in test [2] was “inactive” throughout.
Regarding `CC1CCC(=O)C1=O` (configuration not stated), the Potency result in test [1] and in test [2] was “inactive” in each case.
With `Cc1c(C(=O)NN2CCCCC2)nn(-c2ccc(Cl)cc2Cl)c1-c1ccc(Cl)cc1`, the Potency result in test [1] and in test [2] was “inactive” in each case.
For `CC(=O)[C@]1(O)Cc2c(O)c3c(c(O)c2[C@@H](O[C@H]2C[C@H](N)[C@H](O)[C@H](C)O2)C1)C(=O)c1ccccc1C3=O`, the Potency entry in test [1] and in test [2] was “inactive” throughout.
In the case of `CC(=O)Oc1ccc2c(c1)CC[C@@H]1[C@@H]2CC[C@]2(C)[C@@H](O)CC[C@@H]12`, the Potency entry in test [1] and in test [2] was “inactive” in each case.
Regarding `CCN(CC)CCSC(=O)C(c1ccccc1)c1ccccc1`, the Potency result in test [1] and in test [2] was “inactive” throughout.
Regarding `CCn1nc(C)c2c1C(=O)NCC(c1ccc(O)cc1)=N2`, the Potency entry in test [1] and in test [2] was “inactive” throughout.
Regarding `CCN(CC)CCNc1ccc(CO)c2sc3ccccc3c(=O)c12`, the Potency result in test [1] and in test [2] was “inactive” in each case.
Consider `O=C(c1ccc(Cl)cc1)c1ccc(Cl)cc1`, for which the Potency result in test [1] and in test [2] was “inactive” in each case.
Turning to `CC(=O)O[C@@H]1CC2CCC1(C)C2(C)C` (some centres not stated), the Potency result in test [1] and in test [2] was “inactive” throughout.
For `CCCC(C)CC` (configuration not stated), the Potency entry in test [1] and in test [2] was “inactive” each time.
`CCCCCOC(=O)CCCCC`: the Potency result in test [1] and in test [2] was “inactive” in each case.
Turning to `C[C@]12CC[C@@H]3c4ccc(O)cc4CC[C@H]3[C@@H]1CC[C@@H]2OC(=O)CCC1CCCC1`, the Potency entry in test [1] and in test [2] was “inactive” throughout.
Turning to `CC(=O)[C@H]1CC[C@H]2[C@@H]3C[C@H](C)C4=CC(=O)CC[C@]4(C)[C@H]3[C@@H](O)C[C@]12C`, the Potency entry in test [1] and in test [2] was “inactive” in each case.
Consider `ON=C1CCCCC1`, for which the Potency result in test [1] and in test [2] was “inactive” each time.
On to `C(=C\c1ccccc1)/CN1CCN(C(c2ccccc2)c2ccccc2)CC1`, for which the Potency entry in test [1] and in test [2] was “inactive” each time.
Regarding `CC(=O)OCCOCCOCCOC(C)=O`, the Potency entry in test [1] and in test [2] was “inactive” in each case.
For the molecule `CC(=O)N1CCN(c2ccc(O)cc2)CC1`, the Potency result in test [1] and in test [2] was “inactive” in each case.
As to `CC(C)CCCCCOC(=O)CCS`, the Potency entry in test [1] and in test [2] was “inactive” throughout.
`O=C(O)c1cc(N=Nc2ccc(S(=O)(=O)Nc3ccccn3)cc2)ccc1O`: the Potency result in test [1] and in test [2] was “inactive” each time.
Take `CC(C)CC(=O)OCc1ccccc1`: the Potency result in test [1] and in test [2] was “inactive” throughout.
For `Nc1cc(S(=O)(=O)O)ccc1S(=O)(=O)O`, the Potency result in test [1] and in test [2] was “inactive” in each case.
Consider `CC(N)C12CC3CC(CC(C3)C1)C2` (configuration not stated), for which the Potency result in test [1] and in test [2] was “inactive” throughout.
Turning to `CCC(=O)c1cccc(Cl)c1`, the Potency entry in test [1] and in test [2] was “inactive” in each case.
Turning to `CCCC(=O)Nc1ccc(OCC(O)CNC(C)C)c(C(C)=O)c1` (configuration not stated), the Potency entry in test [1] and in test [2] was “inactive” each time.
As for `O=S(=O)(O)NC1CCCCC1`, the Potency entry in test [1] and in test [2] was “inactive” throughout.
Consider `CC1=C(/C=C/C(C)=C/C=C/C(C)=C/CO)C(C)(C)CCC1`, for which the Potency entry in test [1] and in test [2] was “inactive” throughout.
For the molecule `CC(=O)CC/C=C(\C)CC/C=C(\C)CC/C=C(\C)CCC=C(C)C`, the Potency entry in test [1] and in test [2] was “inactive” each time.
For `C=C[C@H]1CN2CC[C@H]1C[C@@H]2[C@@H](O)c1ccnc2ccc(OC)cc12`, the Potency result in test [1] and in test [2] was “inactive” each time.
For the molecule `CCCCCCCCCCCC[N+](C)(C)CC(=O)[O-]`, the Potency result in test [1] and in test [2] was “inactive” throughout.
Turning to `NS(=O)(=O)c1ccccc1OC(F)(F)F`, the Potency result in test [1] and in test [2] was “inactive” each time.
Regarding `Clc1cccc(C(c2ccc3nc[nH]c3c2)n2ccnc2)c1` (configuration not stated), the Potency entry in test [1] and in test [2] was “inactive” each time.
